The structures appear in SMILES notation. Inconclusive results are not listed. A call without a number means that no potency is given here. Values without a mark were called inactive. Active and inactive are the calls of the source. Calls come from the whole dose curve; as a rule, active = well fitted activation curve with a large enough effect in the repeat runs; inconclusive = weak or mixed curves; inactive = flat fitted curve, though single readings scatter.

The nature of this assay: A CellTox Green Cytotoxicity Assay to monitor cytotoxicity in HEK293 cells - 32 hour (AID 1224881). Note: nearly all actives have a fitted effect of over 40% in size. As to conditions: CellTox Green fluorescence; series mostly up to 76.8 µM. The method in brief: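 Seeding of HEK293 cells together with cytotoxicity dye preceded a 5 h incubation at 37 C/5% CO2. Test compounds in DMSO were then added and fluorescence monitored across 40 h.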
Consider `OC(c1ccccc1)(c1ccccc1)C1CCNCC1`, for which the Potency entry is “inactive”. In the case of `COC(=O)c1c(C(F)F)nc(C(F)(F)F)c(C2=NCCS2)c1CC(C)C`, the Potency result was “inactive”. For `O=C(CCN1CC1)OCC(CO)(COC(=O)CCN1CC1)COC(=O)CCN1CC1`, the Potency result was “inactive”. In the case of `CC(C)NCC(O)c1ccc(N)c(C#N)c1` (stereo not drawn), the Potency entry is “inactive”. On the same count and under the same terms, the value for `O=C(Nc1ccccc1)c1ccccc1I` was “inactive”; that for `CC(=O)CCc1ccc2c(c1)OCO2` was “inactive”. Take `OC(Cn1cncn1)(c1ccc(F)cc1)c1ccccc1F` (stereo not drawn): the Potency entry is “inactive”. The same measure, in the same setting: the value for `COCC(=O)N(c1c(C)cccc1C)N1CCOC1=O` was “inactive”.

For `O=NN1CCN(N=O)CC1`, the Potency entry was “inactive”. Same read-out and setting: the value for `ClCCCN1CCN(c2cccc(Cl)c2)CC1` was “inactive”; that for `N#Cc1ccncc1` was “inactive”. As for `Cc1cccc(C#N)c1`, the Potency entry is “inactive”. Take `ClCCOCOCCCl`: the Potency entry is “inactive”. `CCN(Cc1ccc(Cl)nc1)/C(=C/[N+](=O)[O-])NC`: the Potency result was “inactive”. Still for that read-out and setting: in the case of `CC(C)(C)NCC(O)c1cc(Cl)c(N)c(Cl)c1` (stereo not drawn) it was “inactive”; in that of `CCCSP(=S)(OCC)Oc1ccc(Cl)cc1Cl` (stereo not drawn), “inactive”. With `CCC(C)(C)c1cc(-n2nc3ccccc3n2)c(O)c(C(C)(C)CC)c1`, the Potency result is “inactive”. The same measure, in the same setting: in the case of `CC1(C)CON(Cc2ccccc2Cl)C1=O` it was “inactive”; in that of `C=C(C)[C@@H]1CC=C(C=O)CC1`, “inactive”; in that of `CCCCOP(=O)(O)OCCCC`, “inactive”. For `NC(=O)O`, the Potency entry is “inactive”. Take `O=[N+]([O-])c1cccc2cccnc12`: the Potency entry is “inactive”. As to `CC1=C(C(=O)O)N2C(=O)[C@@H](N)[C@H]2SC1`, the cytotoxicity increase is -10.4% [at 15.8 µM]. As for `Cc1cc(C)nc(Nc2ccccc2)n1`, the Potency entry is “inactive”.

In the case of `CCS(=O)(=O)C(C)(C)S(=O)(=O)CC`, the Potency entry was “inactive”. The same measure, in the same setting: the value for `CCOC(=O)CP(=O)(OCC)OCC` was “inactive”; that for `CNC(=O)Oc1ccccc1C1OCCO1` was “inactive”; that for `CC(=O)Nc1cc([As](=O)(O)O)ccc1O` was “inactive”. For the compound `ClC(Br)Br`, the Potency entry was “inactive”. On the same count and under the same terms, in the case of `C[N+](C)=CCl` it was “inactive”. For `CCC1(c2ccccc2)C(=O)NC(=O)NC1=O`, the Potency result is “inactive”. On the same count and under the same terms, the value for `CC(Cl)(Cl)[N+](=O)[O-]` was “inactive”; that for `CCOP(=O)(OCC)OP(=O)(OCC)OCC` was “inactive”.
